Inconclusive results are not listed. Values without a mark were called inactive. The source made the active and inactive calls. Calls follow the shape of the dose curve; as a rule, active = well fitted curve in the direction sought with a large enough effect; inconclusive = small, poorly fitted or top-dose-only effect, or another doubt; inactive = no such curve, though single readings can be large; an effect the other way counts as inactive or inconclusive. *1 amine or outer side, *2 acyl side, *3 side chain or, on linkers, in order; H or OH if unused. Where a SMILES comes first, the peptide text is derived from it. [ ]: non-standard residue; d: D form. The star is where a group is joined. ξ: configuration not given here. X9 = CCC(C)(N*)C(=O)C1CC[C@@H](C(=O)N[C@@H](Cc2ccccc2)C(=O)NCC(=O)O)N1; X8 = O=C([C@@H]1CC(O)CN1[*:1])[*:2]; aIle = CC[C@@H](C)[C@H](N)C(=O)O; Thr(3ξ) = CC(O)[C@H](N)C(=O)O; ξIva = CCC(C)(N)C(=O)O; Aib = CC(C)(N)C(=O)O

This is an account of results in PubChem BioAssay (NCATS).

The target in assay [1] is Calcium and integrin-binding protein 1 (Homo sapiens) (UniProt Q99828). Nature of the assay: Primary qHTS for Identification of Calcium Integrin Binding Protein 1 (CIB1) Competitor (AID 1508620).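 Also: GST tagged CIB1 binding a fluorescein labelled alphaIIb integrin peptide tracer; top concentration of the series differs between compounds.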 The method in brief:
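Fluorescence polarization competition: CIB1-GST (1 uM final) preincubated with compound 15 min at room temperature, then FITC-labeled alphaIIb peptide (100 nM final) added for another 15 min. Polarization read at Ex 480/Em 540.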
For orientation: Quantitative high-throughput screening tests each substance at several concentrations.

The nature of assay [2]: Primary qHTS for inhibitors of nuclear receptor binding SET domain protein 2 (NSD2) in an isogenic RCH-ACV NSD2 p.E1099K mutant (9B) (AID 1645876). Also: nearly all actives have a fitted effect of over 70% in size.
Assay [3] can be described thus: Primary qHTS for inhibitors of nuclear receptor binding SET domain protein 2 (NSD2) in an RCH-ACV wild type WT cells (2C) (AID 1645877). Also: nearly all actives have a fitted effect of over 70% in size.
% is scaled to controls: 0 for no effect and ±100 for the full control effect.

Chain of Calcium and integrin-binding protein 1 (Homo sapiens) (Q99828 whole entry, looked up): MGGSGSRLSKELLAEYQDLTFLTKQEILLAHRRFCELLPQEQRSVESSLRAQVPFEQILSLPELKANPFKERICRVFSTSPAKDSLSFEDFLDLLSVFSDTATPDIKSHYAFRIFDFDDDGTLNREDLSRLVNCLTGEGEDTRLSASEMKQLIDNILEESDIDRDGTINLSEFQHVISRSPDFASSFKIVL

For `O=C(O)/C=C/c1ccc(O[C@@H]2O[C@H](CO)[C@@H](O)[C@H](O)[C@H]2O)cc1`, the Potency result in assay [1] and in assay [2] was “inactive” throughout.
For `C[C@@H]1CCC2C(C)(C)[C@H](O)[C@H](O)C[C@]2(C)[C@@]12Cc1c(O)cc3c(c1O2)CN(CCCC(=O)O)C3=O` (some centres not stated), the Potency result in assay [1] and in assay [2] was “inactive” in each case.
As for `C[C@@H]1O[C@@H](O[C@H]2[C@H](OC(=O)[C@]34CCC(C)(C)C[C@H]3C3=CCC5[C@@]6(C)C[C@@H](O)[C@@H](O[C@@H]7O[C@H](CO)[C@@H](O)[C@H](O)[C@H]7O)[C@@](C)(CO)C6[C@H](O)C[C@@]5(C)[C@]3(C)CC4)OC[C@H](O)[C@@H]2O)[C@H](O)[C@H](O[C@@H]2OC[C@](O)(CO)[C@H]2O)[C@H]1O[C@@H]1OC[C@@H](O)[C@H](O[C@H]2O[C@H](C)[C@@H](O)[C@H](O)[C@@H]2O)[C@H]1O` (some centres not stated), the activity change, negative = inhibition in assay [1] was 5.13% [at 12.4 µM]. Further, in assay [2], the activity change, negative = viability loss is -25.2% [at 9.23 µM].
`CC/C=C/C=C/C1(C)OC(CC(CO)OC)=CC1=O` (configuration not stated): the Potency result in assay [1] and in assay [2] was “inactive” each time.
With `C=CC1(C)CC=C2C(CCC3C(C)(C(=O)O)CCCC23C)C1` (configuration not stated), the Potency entry in assay [1] and in assay [2] was “inactive” each time.
In the case of `CC(C)c1ccc2c(c1)C(=O)CC1C(C)(C(=O)O)CCCC21C` (configuration not stated), the Potency entry in assay [1] and in assay [2] was “inactive” each time.
Take `C=C(C)C(O)COc1ccc(CC(=O)O)cc1` (configuration not stated): the Potency entry in assay [1] and in assay [2] was “inactive” each time.
Regarding `CC1(C)C[C@H]2C=C(C=O)[C@]3(C(=O)O)C[C@]3(C)[C@H]2C1`, the Potency result in assay [1] and in assay [2] was “inactive” each time.
Turning to `CC1CCC2C(C)(C)C(O)C(O)CC2(C)C12Cc1c(O)cc(CO)c(C=O)c1O2` (configuration not stated), the Potency entry in assay [1] and in assay [2] was “inactive” in each case.
Regarding `CC1(C(=O)O)CCCC2(C)C3CCC4CC3(CCC12)CC4(O)CO` (configuration not stated), the Potency entry in assay [1] and in assay [2] was “inactive” each time.
As for `CC(=O)NC(C(=O)OC1CCC(C)(C)C2CC=C3C(=O)OCC3C12C)C(C)C` (configuration not stated), the Potency result in assay [1] and in assay [2] was “inactive” in each case.
As to `C=C1C(=O)O[C@@H]2/C=C(\C)CC/C=C(\C(=O)O[C@@H]3O[C@H](CO)[C@@H](O)[C@H](O)[C@H]3O)CC[C@@H]12`, the Potency result in assay [1] and in assay [2] was “inactive” in each case.
For the compound `C=C1CCC2[C@@](C)(C(=O)O)CCC[C@@]2(C)[C@@H]1CCc1ccoc1` (some centres not stated), the Potency result in assay [1] and in assay [2] was “inactive” each time.
For `CC(O)C/C=C/C=C/C(=O)OC1C=C2COC(=O)C2(O)C2(C)CCCC(C)(C)C12` (configuration not stated), the Potency entry in assay [1] and in assay [2] was “inactive” each time.
As to `C/C=C(/C)C(=O)OC1CC(C)(C)CC2C3=CCC4C5(C)CCC(OC6OC(C)C(OC7OC(C(=O)O)C(O)C(OC8OC(CO)C(O)C(O)C8OC8OC(CO)C(O)C(O)C8O)C7O)C(O)C6O)C(C)(C)C5CCC4(C)C3(C)C(OC(=O)/C=C/C=C/C=C/CCC)C(OC(C)=O)C12CO` (configuration not stated), in assay [1], the activity change, negative = inhibition was 0.802% [at 12.4 µM]. Besides, the activity change, negative = viability loss in assay [2] was -8.21% [at 9.23 µM].
Turning to `C=C1C(O)CC2C(C(=O)O)=COC(OC3OC(CO)C(O)C(O)C3OC(=O)/C=C\c3ccc(O)cc3)C12` (configuration not stated), the Potency result in assay [1] and in assay [2] was “inactive” throughout.
On to `COc1cc(C(C)=O)ccc1O[C@@H]1O[C@H](CO[C@@H]2OC[C@@H](O)[C@H](O)[C@H]2O)[C@@H](O)[C@H](O)[C@H]1O`, for which the Potency entry in assay [1] and in assay [2] was “inactive” each time.
For the compound `C=C1C2(C)CC3C4(C)OC(C5OC56C4=CC(=O)OC6(C)C)C3(C)C13C(=O)OC(C)C3(O)C2=O` (configuration not stated), the Potency entry in assay [1] and in assay [2] was “inactive” throughout.
Take `CC(C)c1ccc2c(c1)CCC1[C@](C)(C(=O)O)CCC[C@]21C` (some centres not stated): the Potency result in assay [1] and in assay [2] was “inactive” in each case.
As to `CC1CC(=O)[C@]2(O)C(C(=O)OCCc3ccc(O)c(O)c3)=CO[C@@H](O[C@@H]3O[C@H](CO)[C@@H](O)[C@H](O)[C@H]3O)[C@H]12` (some centres not stated), the Potency result in assay [1] and in assay [2] was “inactive” throughout.
Turning to `CC[C@@H](C)[C@H](NC(=O)C(C)(C)NC(=O)[C@H](CCC(N)=O)NC(=O)C(C)(CC)NC(=O)[C@H](Cc1c[nH]c2ccccc12)NC(C)=O)C(=O)N[C@H](C(=O)NC(C)(C)C(=O)N[C@@H](CC(C)C)C(=O)NC(C)(C)C(=O)N1CCC[C@H]1C(=O)N[C@@H](CCC(N)=O)C(=O)NC(C)(C)C(=O)N1CC(O)C[C@H]1C(=O)NC(C)(CC)C(=O)C1CC[C@@H](C(=O)N[C@@H](Cc2ccccc2)C(=O)NCC(=O)O)N1)C(C)O` (some centres not stated) (Ac-W[ξIva]Q[Aib][aIle][Thr(3ξ)][Aib]L[Aib]PQ[Aib][X8]-X9), the activity change, negative = inhibition in assay [1] was 3.33% [at 12.4 µM]. For the same compound, in assay [2], the activity change, negative = viability loss is -38.6% [at 4.96 µM].
Regarding `C[C@@]1(O)[C@H](O)[C@@H](CO)O[C@H]1n1cnc2c(=O)[nH]c(N)nc21`, the Potency result in assay [1], in assay [2] and in assay [3] was “inactive” each time.
`C=C(CC/C=C(\C)C(=O)O)C1(O)CC=C(C)CC1` (configuration not stated): the Potency result in assay [1] and in assay [2] was “inactive” throughout.
